Consider 4 compounds from PubChem BioAssay (EPA / NIEHS).

Records with an inconclusive call do not appear. Some compounds were tested as several samples or in several runs, with calls that do not always agree. Activity calls are given as the source filed them. How the source made its calls, unless noted: active means hit-call score of the fitted dose curve at least 0.9, where 1 is the maximum; inactive means score below 0.9.

The target of test [1] is human RAR-related Orphan Receptor gamma (RORg), RORC (gene 6097) (UniProt P51449). Description: ATG_RORg_TRANS: Attagene TRANS-FACTORIAL HepG2 Assay for human RAR-related Orphan Receptor gamma (RORg) (AID 2283011; active means hit-call score of the fitted dose curve at least 0.9, where 1 is the maximum). Put shortly: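 First, HepG2 liver cells were transfected with GAL4-UAS-driven reporter constructs and the RORg-Gal4 fusion. Next, they were treated with chemical for 24 h. Finally, reporter mRNA was quantified by RT-PCR and capillary electrophoresis, with upward activity fitted against DMSO.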
Sequence of human RAR-related Orphan Receptor gamma (RORg), RORC (gene 6097) (P51449 whole entry, looked up, the tested form may be a part): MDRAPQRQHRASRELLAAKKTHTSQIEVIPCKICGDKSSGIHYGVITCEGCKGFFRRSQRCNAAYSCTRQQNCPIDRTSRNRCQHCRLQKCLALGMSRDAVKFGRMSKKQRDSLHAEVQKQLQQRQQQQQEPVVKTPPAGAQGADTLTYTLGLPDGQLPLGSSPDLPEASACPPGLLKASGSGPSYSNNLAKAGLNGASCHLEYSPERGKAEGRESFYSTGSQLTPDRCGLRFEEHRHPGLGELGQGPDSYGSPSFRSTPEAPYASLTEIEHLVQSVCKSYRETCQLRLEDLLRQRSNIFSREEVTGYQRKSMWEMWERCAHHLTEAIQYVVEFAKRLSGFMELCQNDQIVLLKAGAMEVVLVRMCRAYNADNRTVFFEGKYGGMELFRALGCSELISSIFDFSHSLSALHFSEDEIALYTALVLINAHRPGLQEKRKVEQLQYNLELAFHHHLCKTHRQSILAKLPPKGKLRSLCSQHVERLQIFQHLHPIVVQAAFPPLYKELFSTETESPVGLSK

The target in test [2] is human Retinoid X Receptor beta (RXRb), RXRB (gene 6257) (UniProt P28702). Description: ATG_RXRb_TRANS: Attagene TRANS-FACTORIAL HepG2 Assay for human Retinoid X Receptor beta (RXRb) (AID 2283013; active means hit-call score of the fitted dose curve at least 0.9, where 1 is the maximum). Put shortly: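 HepG2 cells transiently transfected with multiplexed reporter units driven by GAL4-UAS and exogenous chimeric NR-Gal4 proteins; treated 24 h. Reporter mRNA measured by RT-PCR, 6-FAM labelling and capillary electrophoresis; gain-of-signal fitted versus DMSO baseline.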
Sequence of human Retinoid X Receptor beta (RXRb), RXRB (gene 6257) (P28702 whole entry, looked up, the tested form may be a part): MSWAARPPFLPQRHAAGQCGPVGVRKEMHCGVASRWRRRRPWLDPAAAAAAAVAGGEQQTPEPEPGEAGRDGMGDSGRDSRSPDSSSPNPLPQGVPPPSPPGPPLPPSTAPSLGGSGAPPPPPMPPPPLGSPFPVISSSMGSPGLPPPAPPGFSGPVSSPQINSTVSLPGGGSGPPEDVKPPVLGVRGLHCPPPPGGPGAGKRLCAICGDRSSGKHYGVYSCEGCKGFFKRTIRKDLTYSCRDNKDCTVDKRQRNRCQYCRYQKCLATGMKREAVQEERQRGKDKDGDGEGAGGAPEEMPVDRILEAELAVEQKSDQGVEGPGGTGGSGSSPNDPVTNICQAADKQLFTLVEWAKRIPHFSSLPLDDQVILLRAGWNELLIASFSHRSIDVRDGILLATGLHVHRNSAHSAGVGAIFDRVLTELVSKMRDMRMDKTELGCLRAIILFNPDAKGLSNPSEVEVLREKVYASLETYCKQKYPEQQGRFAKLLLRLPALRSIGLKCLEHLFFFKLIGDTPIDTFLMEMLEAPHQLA

Read-out in test [3]: E-selectin (Homo sapiens) (UniProt P16581)
Description: BSK_3C_Eselectin: BioMAP Diversity Plus: 3C Assay for Eselectin Biomarker Activity (AID 2283015).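 Further: cell surface E-selectin protein quantified by ELISA 24 h after dosing.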 Particulars: primary human endothelial cells (HUVEC); actives raise or lower the signal. A digest of the protocol:
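ELISA read-out of E-selectin on endothelial monolayers after 24 h chemical treatment. Human umbilical vein primary cells served as the system, with DMSO defining baseline activity for bidirectional fitting.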

Read-out in test [4]: Interleukin-1 alpha (IL1a), IL1A (gene 3552)
The test is described as follows: BSK_BE3C_IL1a: BioMAP Diversity Plus: BE3C Assay for Interleukin-1 alpha (IL1a) Biomarker Activity (AID 2283016). To be noted: primary human bronchial epithelial cells; actives raise or lower the signal. Put shortly: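 Human primary bronchial epithelial cells (BE3C system) were dosed with compound and IL-1a measured by ELISA 24 h later. Activity was fitted bidirectionally against DMSO baseline; cytotoxicity was tracked in parallel cultures by SRB total-protein staining.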

Read-out in test [5]: Monocyte Chemoattractant Protein-1 (MCP1), CCL2 (gene 6347)
The test is described as follows: BSK_3C_MCP1: BioMAP Diversity Plus: 3C Assay for Monocyte Chemoattractant Protein-1 (MCP1) Biomarker Activity (AID 2283017). To be noted: primary human endothelial cells (HUVEC); actives raise or lower the signal. A digest of the protocol: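 ELISA read-out of MCP-1 from human umbilical vein endothelial cell cultures harvested 24 h post-dosing. Gain or loss of signal was fitted relative to DMSO.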

Read-out in test [6]: Monocyte Chemoattractant Protein-1 (MCP1), CCL2 (gene 6347)
The test is described as follows: BSK_4H_MCP1: BioMAP Diversity Plus: 4H Assay for Monocyte Chemoattractant Protein-1 (MCP1) Biomarker Activity (AID 2283018). Particulars: primary human endothelial cells (HUVEC); actives raise or lower the signal. A digest of the protocol:
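Human umbilical vein endothelial cells (4H system) dosed with chemical; MCP-1 measured by ELISA 24 h after dosing. Bidirectional curve fitting against DMSO negative control as baseline; parallel SRB total-protein staining tracks overt cytotoxicity.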

Read-out in test [7]: Human Leukocyte Antigen - DR isotype (HLADR), HLA-DRA (gene 3122)
The test is described as follows: BSK_3C_HLADR: BioMAP Diversity Plus: 3C Assay for Human Leukocyte Antigen - DR isotype (HLADR) Biomarker Activity (AID 2283019). Particulars: primary human endothelial cells (HUVEC); actives raise or lower the signal. Put shortly: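 ELISA readout of surface HLA-DR on human umbilical vein endothelium, taken 24 h after chemical treatment. Gain- and loss-of-signal were both fitted relative to DMSO.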

Read-out in test [8]: Interleukin-8 (IL8), CXCL8 (gene 3576)
Description: BSK_3C_IL8: BioMAP Diversity Plus: 3C Assay for Interleukin-8 (IL8) Biomarker Activity (AID 2283020). Particulars: primary human endothelial cells (HUVEC); actives raise or lower the signal. A digest of the protocol:
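Primary human umbilical vein endothelial cells (3C system) were exposed to test chemical for 24 h, then IL-8 was quantified by ELISA. Responses were fitted bidirectionally against DMSO vehicle as baseline.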

Read-out in test [9]: Monokine induced gamma interferon (MIG), CXCL9 (gene 4283)
The test is described as follows: BSK_3C_MIG: BioMAP Diversity Plus: 3C Assay for Monokine induced gamma interferon (MIG) Biomarker Activity (AID 2283021).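 On AC50: MIG protein level measured by immunoassay in the treated endothelial cultures.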 To be noted: primary human endothelial cells (HUVEC); actives raise or lower the signal. Put shortly: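 Primary human umbilical vein endothelial cells in the 3C system were exposed to chemical for 24 h, after which MIG was quantified by ELISA. Activity was fitted bidirectionally against DMSO as negative control and baseline.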

In test [10] the target is human Vitamin D Receptor (VDR), VDR (gene 7421) (UniProt P11473). The test is described as follows: ATG_VDR_TRANS: Attagene TRANS-FACTORIAL HepG2 Assay for human Vitamin D Receptor (VDR) (AID 2283022; active means hit-call score of the fitted dose curve at least 0.9, where 1 is the maximum). Put shortly: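 Steps: transfect HepG2 with GAL4-UAS-driven reporter constructs; dose compounds 24 h; isolate RNA, reverse-transcribe, PCR-amplify with 6-FAM-labelled primer extension and HpaI digestion; quantify fragments by capillary electrophoresis relative to DMSO.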
Sequence of human Vitamin D Receptor (VDR), VDR (gene 7421) (P11473 whole entry, looked up, the tested form may be a part): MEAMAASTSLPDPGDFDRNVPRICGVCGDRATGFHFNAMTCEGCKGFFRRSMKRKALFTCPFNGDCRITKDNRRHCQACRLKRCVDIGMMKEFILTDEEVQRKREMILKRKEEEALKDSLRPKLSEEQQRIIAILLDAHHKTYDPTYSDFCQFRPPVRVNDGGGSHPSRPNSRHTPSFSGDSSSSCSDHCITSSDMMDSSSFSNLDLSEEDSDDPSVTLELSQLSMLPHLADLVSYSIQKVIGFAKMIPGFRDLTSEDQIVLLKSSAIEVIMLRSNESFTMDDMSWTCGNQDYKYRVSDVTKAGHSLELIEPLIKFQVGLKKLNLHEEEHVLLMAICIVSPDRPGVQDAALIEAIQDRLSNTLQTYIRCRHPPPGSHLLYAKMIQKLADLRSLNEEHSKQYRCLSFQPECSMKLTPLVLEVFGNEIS

Test [11] can be described thus: BSK_3C_SRB: Viability Assessment in the BioMAP Diversity Plus: 3C Assay (AID 2283023).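 Further: fitted both ways against DMSO so a hit may be signal rise or drop.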 To be noted: primary human endothelial cells (HUVEC). Put shortly: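 Absorbance at 560 nm of sulforhodamine B-stained (0.1%) total protein served as a cytotoxicity readout in human umbilical vein endothelial cells, 24 h after chemical treatment. Signal was fitted bidirectionally relative to DMSO.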

Read-out in test [12]: Matrix Metallopeptidase 1 (MMP1), MMP1 (gene 4312)
The test is described as follows: BSK_BE3C_MMP1: BioMAP Diversity Plus: BE3C Assay for Matrix Metallopeptidase 1 (MMP1) Biomarker Activity (AID 2283024). Particulars: primary human bronchial epithelial cells; actives raise or lower the signal. A digest of the protocol: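 Primary human bronchial epithelial cells were dosed with test chemicals, and MMP1 levels were measured by ELISA 24 h later. Data were fitted bidirectionally against DMSO as the negative control and activity baseline.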

Test [13] can be described thus: BSK_3C_Vis: BioMAP Diversity Plus: 3C Assay for Morphology Visualization (AID 2283025).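 Further: fitted both ways so gain or loss versus DMSO counts.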 To be noted: primary human endothelial cells (HUVEC). Put shortly:
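Human umbilical vein endothelial cells in the 3C system were imaged by light microscopy 24 h after chemical dosing to record cell morphology. Activity was fitted bidirectionally against DMSO as negative control and baseline; the endpoint serves as a background control.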

Read-out in test [14]: Pselectin, SELP (gene 6403)
The test is described as follows: BSK_4H_Pselectin: BioMAP Diversity Plus: 4H Assay for Pselectin Biomarker Activity (AID 2283026). To be noted: primary human endothelial cells (HUVEC); actives raise or lower the signal. Put shortly: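 Primary human umbilical vein endothelial cells were exposed to test chemical for 24 h, then cell-surface P-selectin was quantified by ELISA. Activity was fitted bidirectionally against DMSO as negative control and baseline.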

Test [15] in a line: BSK_4H_SRB: Viability Assessment in the BioMAP Diversity Plus: 4H Assay (AID 2283027).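 Further: cells exposed to compound for 24 h before staining.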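 On AC50: curves fitted both ways versus DMSO so AC50 may be loss or gain.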 To be noted: primary human endothelial cells (HUVEC). A digest of the protocol: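 Human umbilical vein endothelial cells were dosed with chemical and, after 24 h, fixed with 10% TCA, stained with 0.1% sulforhodamine B, and read at 560 nm to give total protein as a cytotoxicity measure. Bidirectional fitting relative to DMSO control.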

A short description of test [16]: BSK_BE3C_SRB: Viability Assessment in the BioMAP Diversity Plus: BE3C Assay (AID 2283028).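 On AC50: fitted both ways so AC50 may mark signal gain or loss versus DMSO.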 Particulars: primary human bronchial epithelial cells. A digest of the protocol: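 Cells (human bronchial epithelial, primary) are treated with chemicals, and after 24 h the parallel cultures are fixed in 10% TCA. These are then stained with 0.1% SRB and read at 560 nm. Gain or loss of signal is fitted relative to DMSO.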

Read-out in test [17]: Thrombomodulin, THBD (gene 7056)
Description: BSK_3C_Thrombomodulin: BioMAP Diversity Plus: 3C Assay for Thrombomodulin Biomarker Activity (AID 2283029). Particulars: primary human endothelial cells (HUVEC); actives raise or lower the signal. Put shortly:
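Primary human umbilical vein endothelial cells (3C system) were exposed to chemical for 24 h, then thrombomodulin levels were measured by ELISA. Activity was fitted bidirectionally against the DMSO negative control as baseline.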

For test [18], the target named is Retinoic acid receptor RXR-alpha (Homo sapiens) (UniProt P19793). The test is described as follows: ATG_RXRa_TRANS: Attagene TRANS-FACTORIAL HepG2 Assay for human Retinoid X Receptor alpha (RXRa) (AID 2283012; active means hit-call score of the fitted dose curve at least 0.9, where 1 is the maximum). Put shortly: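 HepG2 cells transiently transfected with multiplexed GAL4-UAS reporter units and chimeric NR-GAL4 fusions, dosed 24 h. Reporter mRNA measured by RT-PCR, FAM labelling, HpaI digestion and capillary electrophoresis; gain-of-signal fitted relative to DMSO baseline.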
Sequence of Retinoic acid receptor RXR-alpha (Homo sapiens) (P19793 whole entry, looked up, the tested form may be a part): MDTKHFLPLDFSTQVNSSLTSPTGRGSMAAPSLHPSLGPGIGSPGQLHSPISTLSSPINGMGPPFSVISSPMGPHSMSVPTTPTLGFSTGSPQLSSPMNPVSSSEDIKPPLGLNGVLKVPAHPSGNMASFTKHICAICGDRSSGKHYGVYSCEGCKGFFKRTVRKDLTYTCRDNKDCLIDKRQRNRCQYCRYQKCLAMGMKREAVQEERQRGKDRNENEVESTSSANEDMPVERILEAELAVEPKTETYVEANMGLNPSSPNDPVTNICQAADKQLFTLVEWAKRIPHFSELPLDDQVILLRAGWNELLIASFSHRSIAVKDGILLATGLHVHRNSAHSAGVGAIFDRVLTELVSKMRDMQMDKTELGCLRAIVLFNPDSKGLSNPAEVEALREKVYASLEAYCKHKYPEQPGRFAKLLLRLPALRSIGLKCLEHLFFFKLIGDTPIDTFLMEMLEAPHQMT

For test [19], the target named is human Thyroid Receptor alpha (THRa1), THRA (gene 7067) (UniProt P10827). Description: ATG_THRa1_TRANS: Attagene TRANS-FACTORIAL HepG2 Assay for human Thyroid Receptor alpha (THRa1) (AID 2283014; active means hit-call score of the fitted dose curve at least 0.9, where 1 is the maximum). Put shortly: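 Reporter transcript induction, read by capillary electrophoresis of 6-FAM-labelled RT-PCR products, reflects activity of a transfected THRa1-Gal4 fusion in HepG2 liver cells. Cells were dosed for 24 h; activity was fitted in the positive direction against DMSO.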
Sequence of human Thyroid Receptor alpha (THRa1), THRA (gene 7067) (P10827 whole entry, looked up, the tested form may be a part): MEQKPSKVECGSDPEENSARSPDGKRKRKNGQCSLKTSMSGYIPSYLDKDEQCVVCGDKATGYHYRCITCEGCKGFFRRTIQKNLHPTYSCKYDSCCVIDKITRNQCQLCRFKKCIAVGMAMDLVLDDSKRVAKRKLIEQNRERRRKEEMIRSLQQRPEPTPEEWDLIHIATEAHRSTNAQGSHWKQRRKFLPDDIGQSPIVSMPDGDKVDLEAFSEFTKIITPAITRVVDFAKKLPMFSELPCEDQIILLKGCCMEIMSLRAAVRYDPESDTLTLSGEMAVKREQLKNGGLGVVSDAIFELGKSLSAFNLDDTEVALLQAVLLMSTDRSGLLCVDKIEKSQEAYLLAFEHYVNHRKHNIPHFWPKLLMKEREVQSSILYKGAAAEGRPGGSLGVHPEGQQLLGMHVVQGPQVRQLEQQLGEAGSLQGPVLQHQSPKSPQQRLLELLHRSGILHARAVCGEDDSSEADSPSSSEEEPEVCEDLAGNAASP

Read-out in test [20]: Urokinase-type plasminogen activator receptor (uPAR), PLAUR (gene 5329)
The test is described as follows: BSK_4H_uPAR: BioMAP Diversity Plus: 4H Assay for Urokinase-type plasminogen activator receptor (uPAR) Biomarker Activity (AID 2283030). To be noted: primary human endothelial cells (HUVEC); actives raise or lower the signal. Put shortly: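 Cell-surface uPAR ELISA signal, measured 24 h after dosing human umbilical vein endothelial cells, was analyzed with bidirectional fitting relative to DMSO. Parallel SRB staining of total protein tracked overt cytotoxicity.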

Sequence of E-selectin (Homo sapiens) (P16581 whole entry, looked up): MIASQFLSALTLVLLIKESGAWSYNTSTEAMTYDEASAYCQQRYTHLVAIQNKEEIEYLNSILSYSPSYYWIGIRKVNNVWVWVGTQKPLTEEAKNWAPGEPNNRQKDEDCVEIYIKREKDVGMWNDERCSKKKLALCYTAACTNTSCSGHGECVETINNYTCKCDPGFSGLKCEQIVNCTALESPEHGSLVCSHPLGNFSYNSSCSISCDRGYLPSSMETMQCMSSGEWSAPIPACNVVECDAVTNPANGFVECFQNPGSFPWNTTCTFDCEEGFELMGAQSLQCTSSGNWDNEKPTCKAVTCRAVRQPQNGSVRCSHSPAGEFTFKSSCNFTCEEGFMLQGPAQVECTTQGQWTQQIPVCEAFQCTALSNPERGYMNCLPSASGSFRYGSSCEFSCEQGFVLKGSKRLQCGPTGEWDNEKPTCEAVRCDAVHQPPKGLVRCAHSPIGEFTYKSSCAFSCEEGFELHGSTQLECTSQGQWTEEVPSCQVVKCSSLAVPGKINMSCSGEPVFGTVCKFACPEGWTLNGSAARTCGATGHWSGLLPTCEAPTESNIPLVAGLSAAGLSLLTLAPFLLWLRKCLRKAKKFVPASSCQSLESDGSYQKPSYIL

Regarding `CCCCOCCOP(=O)(OCCOCCCC)OCCOCCCC`, the result in test [1], in [2], in test [3], in test [4], in [6] and in test [8] was inactive. The result in test [9], in test [10], in [11], in test [12], in test [14] and in test [15] was inactive. Further, the outcome in test [16] and in test [17] was inactive. Moreover, the AC50 (in general, the midpoint of the concentration-response curve, whichever way the signal moves) is 24.8 µM (active) in test [2], 3.97 µM (active) in [5], 12.8 µM (active) in test [7] and 37.5 µM (active) in [13].
As for `CC(C)Nc1ccc(Nc2ccccc2)cc1`, the call in test [1], in test [18], in test [2], in test [19], in test [12] and in test [17] was inactive. Also, the AC50 in test [4] is 6.48 µM (active); in test [5], 9.95 µM (active); in [6] it was 6.18 µM (active); in [7] it was 4.45 µM (active); in test [8], 12.8 µM (active); in test [9], 20 µM (active). Further, the AC50 in [11] was 11 µM (active); in test [13] it was 9.94 µM (active); in test [14], 7.42 µM (active); in [15], 9.88 µM (active); in test [16] it was 33.2 µM (active); in test [20], 14.4 µM (active).
For `CCNc1nc(Cl)nc(NC(C)(C)C)n1`, the call in [1], in [18], in test [19], in [4], in test [5] and in test [6] was inactive. The result in test [7], in test [8], in [9], in test [10], in test [11] and in test [12] was inactive. Further, the result in test [14], in [15], in test [16], in [17] and in [20] was inactive. The AC50 in test [2] is 49.1 µM (active).
Consider `CCCCN(CC)C(=O)SCCC`, for which the result in test [1] and in [10] was inactive. Also, in test [2], the AC50 is 59.1 µM (active).
